Data published in PubChem BioAssay (NCI).
This is part of a sample that, as a whole, favours compounds with a hit. Of some 83,000 tested, about 20% had one in any assay.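 For each line, cells grew in 96-well plates with the test compound present at a single concentration for 48 hours.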 Values without a mark were called inactive. Active and inactive are the calls of the source. Rule for the calls: active = growth percent below 10; inactive = the rest.

What was measured:
Assay in all cases: NCI-60 one-dose screen, 48 h (100 = growth as untreated, 0 = no growth, -100 = all killed)
Settings in all cases: 10 µM unless noted
NCI-H23 lung = system: NCI-H23 lung
NCI-H226 lung = system: NCI-H226 lung
NCI-H322M lung = system: NCI-H322M lung
HOP-62 NSCLC = system: HOP-62 NSCLC
NCI-H460 lung = system: NCI-H460 lung
HOP-92 NSCLC = system: HOP-92 NSCLC
NCI-H522 lung = system: NCI-H522 lung
A549/ATCC NSCLC = system: A549/ATCC NSCLC
786-0 renal = system: 786-0 renal
COLO 205 colon = system: COLO 205 colon

SMILES | growth (NCI-H23 lung) | growth (NCI-H226 lung) | growth (NCI-H322M lung) | growth (HOP-62 NSCLC) | growth (NCI-H460 lung) | growth (HOP-92 NSCLC) | growth (NCI-H522 lung) | growth (A549/ATCC NSCLC) | growth (786-0 renal) | growth (COLO 205 colon)
N#Cc1c(N)nn(C(=O)c2ccc(NC(=O)c3ccccn3)cc2)c1-c1ccc(Cl)cc1 | 20% | 20.1% | 22.2% | -18.4% (active) | 15.9% | 7.04% (active) | 36.3% | 35.4% | 9.76% (active) | 1.15% (active)
Cc1ccc(NCCN(C)C)c2c(=O)c3ccccc3sc12 | 40.5% | 32.3% | 53.5% | 36.2% | -14.5% (active) | 30.4% | 16.8% | 7.25% (active) | 24.2% | -53.5% (active)
Cc1cccc(NC(=O)CSc2nc3ccccc3[nH]2)c1 | 94.6% | 92% | 97% | 88.7% | 105% | 88.4% | 90.9% | 101% | 103% | 110%
CCOP(=O)(OCC)C1CP(=O)(c2ccccc2)CC(C)=C1Cl (stereo not given) | 91.7% | 99.3% | 97.7% | 97.1% | 113% | 93.1% | 65.3% | 87.5% | 87.8% | 109%
N=C1C(c2nc(-c3ccc(Br)cc3)cs2)=C(O)CN1CC1CCCO1 (stereo not given) | 88.8% | 103% | 103% | 18.5% | 60.2% | 69.6% | 99.6% | 75.2% | 61.7% | 90.8%
CNC(=O)c1cc(Oc2cccc3nc(Nc4ccc(F)c(Cl)c4)ccc23)ccn1 | 70% | 46.9% | 76.6% | 50.5% | 62.5% | 77.9% | 40% | 42.1% | 42.6% | 43.7%
c1csc(-c2c3ccc(=[N+]4CCCCC4)cc-3oc3cc(N4CCCCC4)ccc23)c1 | -71.3% (active) | -81.7% (active) | -78.5% (active) | -60.6% (active) | -57.3% (active) | -64.7% (active) | -70% (active) | -56.2% (active) | -92.5% (active) | -61.5% (active)
CN(C)CC1=NC2SC=C(c3ccccc3)C2C(=O)N1CC#N (stereo not given) | 102% | 85.5% | 89.2% | 102% | 115% | -14.6% (active) | 84.5% | 96.3% | 96.2% | 130%
O=Cc1ccc(O)c2ncccc12 | 29.2% | 116% | 97.1% | 44.6% | 30.1% | 43.5% | 51.8% | 100% | 89.3% | 17.8%
CCCCc1ccc(Nc2ccc(Nc3ccc(CCCC)cc3S(=O)(=O)O)c3c2C(=O)c2ccccc2C3=O)c(S(=O)(=O)O)c1 | 91.3% | 79.7% | 96.3% | 99.5% | 104% | 59.4% | 65% | 102% | 117% | 101%
CC1O[C@@H](OC2[C@H](OC(=O)/C=C/c3ccc(O)c(O)c3)C(COC3O[C@H](C)C(O)C(O)[C@@H]3O)O[C@@H](OCCc3ccc(O)c(O)c3)[C@H]2O)[C@@H](O)C(O)[C@H]1O (stereo not given in full) | 101% | 112% | 89.4% | 103% | 109% | 102% | 86.6% | 89.8% | 98.8% | 104%
CCN(CC)S(=O)(=O)c1cccc(-c2ccc3c(NC(=O)C4CC4)n[nH]c3c2)c1 | 28.5% [6.25 µM] | 26.5% [6.25 µM] | 55.6% [6.25 µM] | 18.5% [6.25 µM] | 12.3% [6.25 µM] | 41.3% [6.25 µM] | -17% [6.25 µM] (active) | 21.2% [6.25 µM] | 18.1% [6.25 µM] | 3.94% [6.25 µM] (active)
C[C@]12CC[C@@H]3c4cc(OC(F)F)c(O)cc4CC[C@H]3[C@@H]1CC[C@@H]2OS(N)(=O)=O | 3.46% (active) | 57.4% | 45.4% | 43.3% | 13.9% | 74.6% | 26% | 31.3% | 56.4% | 10.7%
COC(=O)[C@]12CC[C@@H](C)[C@H](C)[C@@H]1C1=CC[C@@H]3[C@@]4(C)C(C=O)=C[C@@](C)(COC(=O)/C=C/c5ccccc5)[C@@H]4[C@H](O)C[C@@]3(C)[C@]1(C)CC2 | 10.4% | 10.1% | 42% | -5.38% (active) | -19.1% (active) | -5.49% (active) | -16.3% (active) | 3.82% (active) | -5.1% (active) | -37% (active)
C[C@H]1[C@H]2[C@H]3CC[C@@H]4[C@@]5(C)C/C(=C/c6ccco6)C(=O)C(C)(C)[C@@H]5CC[C@@]4(C)[C@]3(C)CC[C@]23CO[C@]1(C)[C@@H](C(=O)/C=C\c1ccco1)C3 | 99.6% | 99.6% | 98.4% | 106% | 107% | 87.1% | 85.7% | 88.3% | 104% | -6.84% (active)
COc1cc(/C=N/NC(=O)Cn2c(C(C)C)nc3ccccc32)ccc1O | 94.9% | 93.7% | 93.5% | 92.9% | 97.7% | 82.3% | 92.4% | 105% | 104% | 109%
COc1cccc(-c2nc3sccn3c2-c2ccnc(NCCNS(=O)(=O)c3cccc(Cl)c3)c2)c1 | 53.5% | 40.7% | 80.8% | 70.9% | 45.4% | 37.2% | 56.7% | 45.4% | 63.6% | 34.8%
O=C1/C(=C/c2ccc(Br)cc2)C=C(c2ccccc2)N1CCc1ccccc1 | 40% | -1.06% (active) | 54.3% | -56.9% (active) | 25.6% | -13.9% (active) | 31.2% | 8.19% (active) | -8.73% (active) | 30.4%
c1ccc(Nc2nc(-c3ccccn3)cs2)nc1 | 19.1% | -9.64% (active) | 27.1% | 16.4% | -9.3% (active) | 63.6% | 26.3% | 11.2% | -2.41% (active) | 11.5%
NC1=NCc2nc3ccccc3c(=O)n2C1 | 96.6% | 94.9% | 110% | 98.4% | 111% | 67.5% | 91.6% | 93.9% | 97.6% | 124%
COC(=O)c1c2c(c[n+]([O-])c1C)C(=O)C=CC2=O | 60.4% | 98.1% | 110% | 104% | 98.4% | 70.8% | -69.9% (active) | 100% | 91.6% | 33.5%
